Legend:
Conditions in all cases: 60 µM; 5 days; temperature: 20 °C
Meloidogyne hapla J2 = assay: proportion of mobile M. hapla J2 relative to DMSO control (fraction of DMSO control); higher = more viable, less nematicidal, active = 0.7 or less
How it was run: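 About 25 M. hapla J2 were placed in each well of a 96-well plate in distilled water, and compound was pinned in to a final 60 µM with 0.6% v/v DMSO. The sealed plates were shaken at 200 rpm at 20 °C for 5 days, after which 2 µL of 1 M NaOH went into each well. Mobility was then scored under the microscope and divided by the mean value from DMSO-only wells on the same plate. Each plate held eight such DMSO wells, and two biological replicates were averaged.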

[1] = tested on: Caenorhabditis elegans dauer (daf-2(e1370)); assay: proportion of mobile C. elegans dauer larvae relative to DMSO control (fraction of DMSO control); higher = more viable, less nematicidal, active = 0.63 or less; extreme values may be limits of the assay
How it was run: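 Synchronized C. elegans larvae were kept for 48 h at 25 °C on MYOB plates seeded with E. coli OP50 to induce dauer formation, and roughly 20 dauers were transferred into each well of a 96-well plate containing liquid NGM. Compound was pinned in to a final concentration of 60 µM with 0.6% v/v DMSO, and the sealed plates were shaken at 200 rpm for 5 days at 20 °C. The fraction of mobile worms was scored under a dissection microscope against DMSO-only wells and averaged across two biological replicates.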

Ditylenchus dipsaci = assay: proportion of mobile D. dipsaci (mixed stage) relative to DMSO control (fraction of DMSO control); higher = more viable, less nematicidal, active = 0.86 or less; extreme values may be limits of the assay
How it was run: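 Ditylenchus dipsaci nematodes were cultured on pea plants in Gamborg B-5 agar, then extracted into water through a filter funnel, and roughly 20 worms in distilled water were placed in each well of a 96-well plate. Compound was pinned in to a final concentration of 60 µM (0.6% v/v DMSO), and the sealed plates were shaken at 200 rpm for 5 days at 20 °C. Mobile worms were counted under the microscope after 2 µL of 1 M NaOH was added. Mobility is given relative to DMSO controls as the mean of two biological replicates.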

O=C(CSc1nnc(-c2ccncc2)o1)Nc1cc(C(F)(F)F)ccc1Cl
inactive: proportion of mobile M. hapla J2 (Meloidogyne hapla J2) 0.841 | proportion of mobile C. elegans dauer larvae [1] 1 | proportion of mobile D. dipsaci (Ditylenchus dipsaci) 1

COc1nc(C)ccc1-c1noc(-c2ccccc2Cl)n1
inactive: proportion of mobile M. hapla J2 (Meloidogyne hapla J2) 1.02 | proportion of mobile C. elegans dauer larvae [1] 1 | proportion of mobile D. dipsaci (Ditylenchus dipsaci) 1

Cc1ccc(C(=O)CSc2nnc(-c3ccccc3)o2)cc1
inactive: proportion of mobile M. hapla J2 (Meloidogyne hapla J2) 0.968 | proportion of mobile C. elegans dauer larvae [1] 1 | proportion of mobile D. dipsaci (Ditylenchus dipsaci) 1

O=C(CSc1nnc(-c2cc3ccccc3o2)o1)NC1CC1
inactive: proportion of mobile M. hapla J2 (Meloidogyne hapla J2) 0.928 | proportion of mobile C. elegans dauer larvae [1] 1 | proportion of mobile D. dipsaci (Ditylenchus dipsaci) 1

CCc1ccc(OCc2nc(-c3ccc(C)cc3)no2)cc1
inactive: proportion of mobile M. hapla J2 (Meloidogyne hapla J2) 1.04 | proportion of mobile C. elegans dauer larvae [1] 1 | proportion of mobile D. dipsaci (Ditylenchus dipsaci) 1

Cn1c(SCc2ccc(Cl)cc2)nnc1-c1ccco1
inactive: proportion of mobile M. hapla J2 (Meloidogyne hapla J2) 1.05 | proportion of mobile C. elegans dauer larvae [1] 1 | proportion of mobile D. dipsaci (Ditylenchus dipsaci) 1

O=C(CSc1nnc(-c2ccccc2)o1)c1ccc(Br)cc1
inactive: proportion of mobile M. hapla J2 (Meloidogyne hapla J2) 0.966 | proportion of mobile C. elegans dauer larvae [1] 1 | proportion of mobile D. dipsaci (Ditylenchus dipsaci) 1

Cn1c(SCc2nnc(-c3ccccc3)o2)nnc1-c1ccco1
inactive: proportion of mobile M. hapla J2 (Meloidogyne hapla J2) 0.827 | proportion of mobile C. elegans dauer larvae [1] 1 | proportion of mobile D. dipsaci (Ditylenchus dipsaci) 1

Cc1cccc(-c2nnc(SCC(=O)Nc3ccccc3C(C)C)o2)c1
inactive: proportion of mobile M. hapla J2 (Meloidogyne hapla J2) 0.892 | proportion of mobile C. elegans dauer larvae [1] 1 | proportion of mobile D. dipsaci (Ditylenchus dipsaci) 1

COc1ccc(Cl)cc1NC(=O)CSc1nnc(-c2ccco2)o1
inactive: proportion of mobile M. hapla J2 (Meloidogyne hapla J2) 0.917 | proportion of mobile C. elegans dauer larvae [1] 1 | proportion of mobile D. dipsaci (Ditylenchus dipsaci) 1

CCOc1ccc(NC(=O)CSc2nnc(-c3ccccc3Cl)o2)cc1
inactive: proportion of mobile M. hapla J2 (Meloidogyne hapla J2) 0.974 | proportion of mobile C. elegans dauer larvae [1] 1 | proportion of mobile D. dipsaci (Ditylenchus dipsaci) 1

CCc1cccc(C)c1NC(=O)CSc1nnc(-c2ccccc2)o1
inactive: proportion of mobile M. hapla J2 (Meloidogyne hapla J2) 1.04 | proportion of mobile C. elegans dauer larvae [1] 1 | proportion of mobile D. dipsaci (Ditylenchus dipsaci) 1
